Sampled rows, rich in hits. Any-hit rate of the full collection: about 2.9%.
Mtb BioA inh = blocks M. tuberculosis BioA enzyme activity; purified M. tuberculosis BioA enzyme, plate reader; inhibition, % at 9.99 µM; 360,000 compounds, 0.096% hits; AID 602481; in the data active = inhibition above about 40%
FBA Mtb inh = Mtb fructose-bisphosphate aldolase inhibition | 360,000 compounds, 2.3% hits | inhibition, % at 1 µM | purified M. tuberculosis FBA, fluorescence read-out | AID 588726 | P9WQA3; in the data active = inhibition above about 27%
Target sequence (P9WQA3 whole entry, looked up): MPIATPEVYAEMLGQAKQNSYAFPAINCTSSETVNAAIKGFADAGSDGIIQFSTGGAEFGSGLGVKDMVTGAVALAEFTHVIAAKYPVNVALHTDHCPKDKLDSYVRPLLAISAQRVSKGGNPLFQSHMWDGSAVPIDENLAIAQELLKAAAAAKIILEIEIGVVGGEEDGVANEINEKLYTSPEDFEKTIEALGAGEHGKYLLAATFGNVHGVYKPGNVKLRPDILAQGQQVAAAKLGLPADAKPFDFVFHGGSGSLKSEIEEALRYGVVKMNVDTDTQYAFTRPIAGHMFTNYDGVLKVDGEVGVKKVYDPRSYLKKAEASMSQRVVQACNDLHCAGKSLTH
FadD28 FP inh = M. tuberculosis FadD28 bisubstrate binding inhibition | FadD28 bisubstrate probe binding, fluorescence polarization | inhibition, % at 12.5 µM | 360,000 compounds, 0.22% hits; in the data active = inhibition above about 8.5%, passing the limit was not always enough
GDH-TPI counter = inhibits GDH-TPI coupling enzymes, artifact for Mtb FBA screen. GDH-TPI coupled enzyme counterscreen, NADH absorbance. inhibition, % at 4.8 µM. 360,000 compounds, 1.2% hits. AID 588335; in the data active = inhibition above about 30%
Mtb hypoxia inh = inhibitors of hypoxia-regulated fluorescent reporter in Mycobacterium tuberculosis. M. tuberculosis hypoxia-regulated fluorescent reporter, fluorescence. fluorescence inhibition, % (no concentration beside the values). 300,000 compounds, 0.1% hits. AID 1159583; in the data active = fluorescence inhibition mostly above about 23%, no sharp cut-off; inactive = mostly below about 17%
A number is an active result; . = inactive; / = no result shown; + = active, no number.

SMILES	Mtb BioA inh	FBA Mtb inh	FadD28 FP inh	GDH-TPI counter	Mtb hypoxia inh
COc1ccc(-c2cc(C(=O)N3CCN(c4ccccc4O)CC3)c3ccccc3n2)cc1	.	.	.	.	.
CN(C)CCCOc1ccc(-c2ccc3nncn3c2)cn1	.	.	.	.	/
O=C(NCc1cccnc1)c1ccccc1Br	.	.	.	.	.
CC(/C=C/c1ccco1)=N\NC(=O)c1cccc(Cl)c1	.	.	.	32	/
Cc1ccc(-c2ccc3c(c2)O[C@H](CN(C)C(=O)CN(C)C)[C@@H](C)CN([C@@H](C)CO)S3(=O)=O)cc1	.	/	/	/	/
Cc1ccc(OCc2nc(C#N)c(NCc3ccco3)o2)cc1	.	.	.	.	/
CC(C)n1cc(/C=N/Nc2ccc(C(=O)O)cc2)c2ccccc21	.	.	22	.	/
O=C(C[C@H]1C[C@@H]2c3cc(NC(=O)NC4CCCC4)ccc3O[C@@H]2[C@@H](CO)O1)NCc1ccc2c(c1)OCO2	.	/	/	/	/
CC(C)OCCCn1c(-c2ccco2)nc2nc3ccccc3nc21	.	+	.	36	.
COc1ccccc1/C=C/C=N/NC(=O)c1ccncc1	/	.	.	44	/
O=C(NN=C/C(Br)=C/c1ccccc1)c1cc(-c2ccco2)[nH]n1	/	/	/	/	.
O=C1NC(=S)SC1=Cc1ccccc1Cl	/	.	.	42	.
CCN(CC)c1ccc(/C=N/NC(=O)c2cccc(S(=O)(=O)N3CCOCC3)c2)cc1	.	.	.	32	/
COc1ccc(Cn2c(=N)c(C(=O)NC3CCCCC3)cc3c(=O)n4ccccc4nc32)cc1	.	.	.	.	/
Cc1cc(/C=C2\NC(=O)NC2=O)c(C)n1-c1cccnc1	.	.	.	45	.
CC(/C=N/NC(=O)c1nnn(-c2nonc2N)c1CN(C)C)=C\c1ccco1	.	.	.	35.2	/
Cc1ccc(C)c(S(=O)(=O)Nc2ccc(S(=O)(=O)Nc3ncccn3)cc2)c1	.	.	.	.	.
NNC(=O)c1[nH]c2ccc([N+](=O)[O-])cc2c1-c1ccccc1	.	.	.	.	.
CNC(=O)C[C@@H]1CC[C@@H]2[C@H](COc3ccc(NC(=O)NC4CCCC4)cc3C(=O)N2C)O1	.	/	/	/	/
O=C(N/N=C/C=N/NC(=O)c1ccco1)c1ccco1	.	.	.	54	/
Cc1ccc(/C=C/C(=O)OCC(=O)N(CC(C)C)c2c(N)n(Cc3ccccc3)c(=O)[nH]c2=O)o1	.	.	.	42	/
CC(=O)Nc1ccc(S(=O)(=O)C(C#N)c2nc3ccccc3nc2NCCCO)cc1 (stereo not drawn)	.	+	.	.	.
C/C=C/c1cnc2c(c1)C(=O)N([C@H](C)CO)C[C@@H](C)[C@@H](CN(C)C(=O)c1ccc3c(c1)OCO3)O2	.	/	/	/	/
O=S1(=O)N=C(N(CCO)/N=C/C=C/c2ccccc2)c2ccccc21	.	.	.	56	/
CCCN(CC(=O)Nc1ccccc1C)C(=O)c1ccc(C(=O)c2ccccc2)cc1	.	.	.	.	.
SMILES	Mtb BioA inh	FBA Mtb inh	FadD28 FP inh	GDH-TPI counter	Mtb hypoxia inh
Cc1cnn(-c2cc(NN=Cc3ccccc3)ncn2)c1	/	/	/	/	.
C#CCNC(=O)C1=CC(c2ccccc2)C(CCCO)C(OCC)O1 (stereo not drawn)	/	/	/	/	.
O=[N+]([O-])c1ccc(C=NNC(=S)NN=Cc2ccc([N+](=O)[O-])cc2)cc1	.	.	.	31	.
CCOC(=O)Cc1csc(NC(=O)c2ccc(Br)o2)n1	/	.	.	.	.
COC(=O)NN=Cc1ccc([N+](=O)[O-])o1	/	/	/	/	.
CN(CC(=O)Nc1cccc(F)c1)C(=O)Cn1c(=O)cnc2ccccc21	/	.	55	.	.
CCCN1[C@@H]2c3ccc(-c4ccccc4F)c(=O)n3C[C@H]1[C@H](CO)[C@H]2C(=O)NCC	.	/	/	/	/
O=C(O)c1cccc2c1-c1ccc(Cl)cc1C2	.	.	.	.	.
COc1ccc(C2CC(c3ccccc3)=NN2C(=O)c2ccc(F)cc2)cc1 (stereo not drawn)	.	.	.	.	.
COc1ccccc1NCCC(=O)O	/	.	.	.	.
O=C1OC(CN2CCOCC2)CN1N=Cc1ccc([N+](=O)[O-])o1 (stereo not drawn)	.	.	.	32	.
COc1ccc(C2Nc3ccccc3C(=O)N2Cc2ccco2)cc1COc1ccccc1F (stereo not drawn)	/	.	.	.	/
COc1cc(/C=N/n2c(C3CCCCC3)n[nH]c2=S)cc(Br)c1O	.	.	.	32.4	/
COc1ccccc1/C=C/C(=O)NCC(=O)NN=Cc1cccnc1	/	/	/	/	.
O=c1cc(-c2ccc(O)cc2)oc2ccc(O)cc12	/	.	.	37	.
COn1c(-c2ccccc2)nc2c1CCc1c-2no[n+]1[O-]	.	.	.	.	/
CCOc1ccc(-c2c(C(=O)N/N=C/c3ccco3)nnn2-c2nonc2N)cc1	.	.	.	42.7	/
COc1ccc([N+](=O)[O-])cc1NC(=O)CCN1CCN(CCO)CC1	45	.	.	.	.
Cc1cccc(S(=O)(=O)Nc2ccc(-c3nc4ccc(C)cc4s3)cc2)c1	/	+	.	.	.
CCC(C)NC(=O)c1cn(CC)c2cc(N3CCN(C(=O)c4ccco4)CC3)c(F)cc2c1=O (stereo not drawn)	.	54	.	.	.
CC(C)NC(=O)N(C)C[C@H]1Oc2ccc(NC(=O)NC3CCCCC3)cc2CC(=O)N([C@@H](C)CO)C[C@@H]1C	.	/	/	/	/
C[C@H]1CN([C@@H](C)CO)C(=O)c2ccccc2-c2ccccc2CO[C@H]1CN(C)C(=O)[C@H]1CCCN1C	.	/	/	/	/
COC(=O)C1=C(c2ccccc2)CC2CCC1N2C(=O)N1CCOCC1 (stereo not drawn)	/	/	/	/	.
COc1ccc(-c2c(C)oc3c(CN4CCCCC4C)c(O)ccc3c2=O)cc1 (stereo not drawn)	.	174	.	.	.
CCc1ccc(S(=O)(=O)ON2C(=O)c3ccccc3C2=O)cc1	.	30	.	.	.
SMILES	Mtb BioA inh	FBA Mtb inh	FadD28 FP inh	GDH-TPI counter	Mtb hypoxia inh
O=C(NCc1cccs1)c1cc2ccccc2o1	.	.	.	.	/
NC(=S)N/N=C/c1ccc(/C=N/NC(N)=S)cc1	.	.	.	111	/
CN(C)c1ccc(/C=N/NC(=O)c2ccc(Cl)cc2)cc1	.	.	.	31.1	/
Cn1c2ccccc2c2c(C(=O)O)cn(C3CCCC3)c(=O)c21	.	.	.	.	.
Cc1cccc(/C=N/n2c(C3CCCCC3)n[nH]c2=S)c1	.	.	10.6	.	/
COc1ccc(N=c2cc(-c3ccc(O)cc3)oc3ccccc23)cc1	/	.	.	.	.
Cc1ccc(S(=O)(=O)c2cc3c(=O)n4ccccc4nc3n(CCCN3CCOCC3)c2=N)cc1C	.	128	.	.	.
CCn1c(O)c(N=NC(=O)CNC(=O)c2cccnc2)c2ccccc21	.	.	.	37	/

Bioassay records (PubChem BioAssay)
